Assay outcomes: PubChem, National Center for Advancing Translational Sciences (NCATS)
HepG2 tox: qHTS for Inhibitors of TGF-b: Cytotox Counterscreen; Potency, µM (doses to about 46.1 µM), most hits filed as cytotoxic; HepG2 CAGA-GFP viability, ATP luminescence, 18 h; AID 588856, 2011; hit rate 0.76% among 410,000
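CellTiter-Glo luminescence gave cytotoxicity after 18 hours at 37 degrees C. The cells were HepG2 CAGA-GFP in 1% FBS DMEM, stimulated with 500 pg/mL TGF-beta after compound addition. %Activity was normalised to no-cell wells (complete cell-killing) and DMSO (no toxicity), and curves were fitted and classified.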
TGFb inhibitor: qHTS for Inhibitors of TGF-b; Potency, µM (highest dose often 46.1 µM), hits mostly inhibitors; AID 588855, 2011; HepG2 CAGA-GFP TGF-b/SMAD3 reporter, GFP fluorescence, 18 h; TGF-beta stimulated, 500 pg/mL final; hit rate 1.2% among 410,000; also: nearly all actives have a fitted effect of over 65% in size
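Cell-based qHTS in HEPG2 carrying a CAGA-GFP Smad reporter; compounds added before 500 pg/mL final TGF-beta, 18 h incubation at 37 degrees C, GFP fluorescence quantified per cell by imaging cytometry.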
S-ASM inh: Inhibitors of Secretory Acid Sphingomyelinase (S-ASM): qHTS; Sphingomyelin phosphodiesterase (Homo sapiens), P17405; placental ASM, HMU-PC fluorogenic substrate, 60 min; Potency, µM (top dose mostly 57.5 µM), hits mostly inhibitors; hit rate 0.006% among 340,000
Target sequence (P17405 47-631 limits assumed): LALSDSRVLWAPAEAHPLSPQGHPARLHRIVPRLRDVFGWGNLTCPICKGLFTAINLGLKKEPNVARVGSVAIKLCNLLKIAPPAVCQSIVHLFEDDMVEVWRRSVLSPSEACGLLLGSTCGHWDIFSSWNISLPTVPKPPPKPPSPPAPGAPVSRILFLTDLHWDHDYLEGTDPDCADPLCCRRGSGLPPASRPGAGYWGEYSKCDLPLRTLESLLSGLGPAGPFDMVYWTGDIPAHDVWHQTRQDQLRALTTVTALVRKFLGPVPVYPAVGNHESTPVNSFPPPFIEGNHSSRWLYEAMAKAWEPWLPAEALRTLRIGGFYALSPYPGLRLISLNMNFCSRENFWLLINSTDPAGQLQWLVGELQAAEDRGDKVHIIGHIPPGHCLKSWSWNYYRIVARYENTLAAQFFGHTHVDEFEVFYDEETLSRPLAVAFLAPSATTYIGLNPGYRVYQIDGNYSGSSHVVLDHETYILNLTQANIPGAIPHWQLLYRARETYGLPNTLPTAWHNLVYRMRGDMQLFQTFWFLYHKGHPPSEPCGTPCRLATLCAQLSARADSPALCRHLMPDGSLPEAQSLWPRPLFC
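HMU-PC0 cleavage (9 uM final) by human placental ASM, 60 min at 37 °C following 10 min compound exposure at RT; stopped at pH 10, fluorescence Ex 386/Em 447 nm.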
TDP1 cell noCPT: qHTS for Inhibitors of human tyrosyl-DNA phosphodiesterase 1 (TDP1): qHTS in cells in absence of CPT; DT40 Tdp1-/- hTDP1 cells, no CPT, ATP luminescence, 48 h; Potency, µM (series often up to 46.2 µM), actives largely listed as inhibitors; hit rate 15% among 420,000; also: nearly all actives have a fitted effect of over 55% in size
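Growth of hTDP1-complemented DT40 Tdp1-knockout cells is measured by ATP luminescence after at least 48 hr compound exposure at 37 °C, with DMSO substituting for the 20 nM CPT used in the parallel screen.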
IL1B secr inh: qHTS for Inhibitors of Inflammasome Signaling: IL-1-beta AlphaLISA Primary Screen; activity change, % at 57.5 µM; THP-1 LPS/ATP IL-1B secretion, AlphaLISA, 16 h; active compounds read low; hit rate 4.7% among 360,000; AID 743279, 2014; in the data active = activity change below about -50%; inconclusive = mostly about -30% to -49%
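THP-1 cells pretreated 1 hr with compounds (up to 57.5 uM final), then stimulated with LPS (250 ng/mL final) plus ATP (1.25 mM final); secreted IL-1B measured by AlphaLISA after 16 hr, decreased signal indicating inhibition.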
DT40 TDP1 CPT: qHTS for Inhibitors of human tyrosyl-DNA phosphodiesterase 1 (TDP1): qHTS in cells in presence of CPT; hit rate 12% among 420,000; AID 686979, 2013; chicken DT40 Tdp1-/-;hTDP1 cells + 20 nM CPT, ATP luminescence, 48 h; Potency, µM (top dose mostly 46.2 µM), usual class: inhibitors; also: nearly all actives have a fitted effect of over 55% in size
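Chicken DT40 Tdp1-/- cells stably complemented with human TDP1 were seeded at 400 cells/well in medium containing 20 nM camptothecin, exposed to pin-transferred compounds, and grown at 37 °C for at least 48 hr. Viability was read as ATP luminescence.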
A number is an active result; . = inactive; ? = inconclusive; / = no result shown; ! = not active in a repeat; [ ] = another dose, or the depositor's remark. Shown are actives, neighbours in structure and some others; about 19% of the full set was active somewhere. Unless noted, calls follow the shape of the dose curve; as a rule, active = well fitted curve in the direction sought with a large enough effect; inconclusive = small, poorly fitted or top-dose-only effect, or another doubt; inactive = no such curve, though single readings can be large; an effect the other way counts as inactive or inconclusive.

SMILES	HepG2 tox	TGFb inhibitor	S-ASM inh	TDP1 cell noCPT	IL1B secr inh	DT40 TDP1 CPT
COc1ccc(-n2c(SCC(=O)Nc3cccc(C(=O)O)c3)nnc2-c2ccco2)cc1	.	.	.	.	.	.
Cc1ccc(-n2ncc3c2CC(C)(C)CC3NC(=O)c2ccncc2)cc1 (stereo not given)	.	.	.	?	.	.
N=C(c1ccc([N+](=O)[O-])cc1)N1CCCCCC1	.	.	.	.	.	.
CC/C(=C(\c1ccccc1)c1ccc(OCCN(C)C)cc1)c1ccccc1	.	?	.	18.4µM	-71.9!	20.6µM
COc1ccccc1NC(=O)N1CCN(c2ccc3nnc(-c4ccc(F)cc4)n3n2)CC1	.	?	.	?	-52	18µM
CC(C)CNC(=O)CN(c1ccccc1)S(=O)(=O)c1ccccc1[N+](=O)[O-]	.	.	.	.	.	.
O=C(N/N=C/c1ccc(Br)s1)c1ccc([N+](=O)[O-])cc1	.	.	.	2.6µM	.	?
Cc1cc(C)nc(NS(=O)(=O)c2ccc(N=Cc3c(C)[nH]n(-c4ccccc4)c3=O)cc2)n1	.	.	.	?	.	21µM
CC(=O)Cc1cc(O)c2ccccc2c1OC(=O)c1ccc(Br)cc1	.	?	.	20.6µM	.	20.6µM
C/C(=N\NC(=S)NC(C)C)c1ccco1	.	.	.	?	.	?
COc1ccc(NC(=S)Nc2ccccc2SC)c(OC)c1	.	.	.	?	.	.
CC(=O)N(C)c1ccc(NC(=S)Nc2ccc(C(C)C)cc2)cc1	.	.	.	26µM	.	16µM
CCCCNC(=O)C1c2ccccc2OCC(=O)N1CC(F)(F)F (stereo not given)	/	/	/	.	.	.
CCN1CCN(CCCNC(=O)c2ccc(/C=C3/Sc4ccccc4N(Cc4ccccc4F)C3=O)cc2)CC1	11.2µM	?	.	14.6µM	?	16.4µM
CCCCn1nc(NS(=O)(=O)c2cccc3nonc23)c2cc3cccc(C)c3nc21	.	?	.	?	.	.
COc1ccccc1CN1C(=O)CN(C2CCCCCC2)C(=O)C1c1ccc(F)cc1 (stereo not given)	.	.	.	18µM	.	21µM
COc1ccc(C(=O)NCC(c2ccc(N(C)C)cc2)N2CCCC2)c(OC)c1 (stereo not given)	.	?	/	13µM	/	?
COc1ccc(C2CC(=O)c3cc(-c4nc(-c5cccc([N+](=O)[O-])c5)cs4)c(=O)n(-c4ccc(C)c(C)c4)c3C2)cc1 (stereo not given)	.	?	/	.	/	.
CCCCc1ccc(NC(=S)N2CCN(c3ncccn3)CC2)cc1	.	.	.	.	.	.
CCN(CC)c1ccc(NC(=O)CSc2nc(C3CC3)nc3ccccc23)cc1C	.	.	.	5.17µM	.	4.11µM
CCCC(=O)Nc1ccc2c(c1)nc(CN1CCN(C(=O)OCC)CC1)n2CC	.	.	.	2.31µM	.	3.66µM
Fc1ccccc1NC(=S)N(CCN1CCCCC1)Cc1ccco1	.	.	.	.	.	.
COc1ccc(/C=N/Nc2ccccn2)cc1OC	.	.	.	16.4µM	.	?
COc1ccccc1C(=O)NC(=S)Nc1ccc(Cc2ccncc2)cc1	.	?	.	18.4µM	.	?
CC1CN(Cc2cccn2-c2ncccn2)Cc2cc(Cl)ccc2O1 (stereo not given)	/	/	/	?	/	.[9.04 µM]
SMILES	HepG2 tox	TGFb inhibitor	S-ASM inh	TDP1 cell noCPT	IL1B secr inh	DT40 TDP1 CPT
O=C(O)c1ccc2cccnc2c1O	.	.	.	.	.	.
CCCOc1ccc(C2C(=O)N(C3CCCCC3)CC(=O)N2CCC)cc1OC (stereo not given)	.	.	.	?	.	?
O=C(Nc1ccccc1)c1cccc(NC(=O)c2ccco2)c1	.	.	.	.	.	.
O=C(Nc1ccc(F)c(F)c1)c1cc(S(=O)(=O)NC2CCCC2)ccc1F	.	?	/	23µM	/	?
Cc1nn(-c2ccc(C(=O)NCC(c3ccco3)N3CCCC3)cc2)c(C)c1Cl (stereo not given)	.	.	.	.	?	?
CC1CCCN(C(=S)SCC(=O)c2cc(Br)cc(Br)c2O)C1 (stereo not given)	.	.	.	2.9µM	.	4.1µM
Cc1ccc(/C=C/c2nc3ccccc3n2S(=O)(=O)c2cccc(Cl)c2)cc1	.	.	/	10µM	/	13µM
COc1ccc(N2CCN(c3ncnc4c3cnn4-c3ccc(C)cc3C)CC2)cc1	.	.	.	12µM	.	?
Oc1[nH]c2ccccc2c1N=Nc1nc(Nc2ccccc2)nc(N2CCOCC2)n1	.	.	.	1.84µM	?	.
COc1ccc(NC(=O)c2cc(C3CC3)nc3c2c(C)nn3-c2ccc(C)cc2)cc1OC	.	?	/	?	/	?
O=C(Nc1ccccc1)NC1CCCCCCC1	.	.	.	29.1µM	?	?
CN1C(=O)[C@H](Cc2ccc([N+](=O)[O-])cc2)NC1=S	.	.	.	?	?	?
Cc1ccc2c(=O)n3c(nc2c1)C(Cc1ccccc1)NC(=O)c1cc2ccccc2cc1-3 (stereo not given)	.	.	/	?	.	?
COc1ccc(OC)c(S(=O)(=O)n2cnc3ccccc32)c1	.	.	.	16.4µM	.	?
CC(C)(C)C1CCC(OC(=O)C[N+]2(C)CCCCC2)CC1 (stereo not given)	.	.	.	10µM	.	?
CC(C)Cn1c(-c2cccs2)nc2ccccc21	.	.	.	?	.	16µM
CN(C)c1c(Cl)cc(/C=C/c2ccnc3ccccc23)cc1Br	.	?	/	3.5µM	/	4.5µM
COc1cc2c(cc1NC(=O)/C=C/c1cc(OC)c(OC)c(OC)c1)oc1ccccc12	.	.	.	15µM	.	21µM
Cc1ccc(OCCCCn2cnc3ccccc32)c(C)c1	.	.	.	8.2µM	.	13µM
